These results are taken from PubChem BioAssay.

The assay deals with Sam68 (KHDRBS1). Kind of assay: compounds binding KHDRBS1 protein – biochemical, small-molecule microarray, 635 nm fluorescence, primary screen (AID 1125).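 Also: score merges 667 nm channel intensity with signal to noise over triplicate slides.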 Particulars: higher = more signal.
With `CCCN1C(=O)[C@]2(CCS(=O)(=O)c3ccccc3)N=C(c3ccc(OCCCO)cc3)O[C@@H]2c2ccccc21`, the composite z-score came to 1.29. For `CC(C)(C)C(=O)N[C@@H](c1ccc(Cl)cc1)[C@]1(C)C[C@H]1C1CCCCC1`, the composite z-score came out at 1.29. Compound `COc1cc(CO)cc(I)c1O[C@H]1C=C(C(=O)NCCO)C[C@@H](N(CCN2CCOCC2)C(=O)C2CCOC2)[C@@H]1O` (stereo not given in full) yielded a composite z-score of 0.322.

Compound `C[C@]1(C(=O)NC2CC2)c2ccccc2C(=O)N(Cc2cc(C(F)(F)F)cc(C(F)(F)F)c2)[C@H]1c1ccc(CO)cc1` displayed a composite z-score of 1.32.

`COCCOC(=O)N1C(=O)[C@@]2(c3ccccc31)[C@H](c1ccccc1OCCO)N1[C@H](c3ccccc3)[C@H](c3ccccc3)OC(=O)[C@H]1[C@@H]2C(=O)Nc1nc2ccccc2s1` displayed a composite z-score of 1.31.

On to `CC(=O)NCCCC[C@@H]1NC(=O)[C@@H]2C[C@H](C(=O)NCCCCCCNC(=O)CS)[C@H](c3cccc(OCCO)c3)N2C1=O`, for which the composite z-score turned out to be 0.825. `CCCCC(=C=CC[C@@H](O)c1ccccc1OCCO)CCO` showed a composite z-score of 0.0301. With `C=C(COC)/C(=C/C[C@H](OC(=O)c1ccncc1)c1ccc(OCCO)cc1)c1cnc2ccccc2c1`, the composite z-score amounted to 1.29.

Compound `COC(=O)[C@@]1(Cc2ccc(F)cc2)[C@@H]2[C@@H](CC(=O)[C@H]2CC(=O)C(=O)N(C)C)CN1C(=O)c1ccccc1` showed a composite z-score of 1.34. `NCCCCCNC(=O)[C@@H]1C[C@@H]2C(=O)N[C@@H](Cc3ccccc3)C(=O)N2[C@@H]1c1cccc(OCCO)c1` registered a composite z-score of 0.861. `Cc1ccc(C(C)CC(O)C2C=CC3C(=O)N(C)C(=O)C3N2NC(=O)OC(C)(C)C)o1` (stereo not given) yielded a composite z-score of 1.21. On to `COCCOC(=O)N1C(=O)[C@@]2(c3cc(C#Cc4ccc(OC)cc4)ccc31)[C@H](c1ccc(O)cc1)N1[C@H](c3ccccc3)[C@H](c3ccccc3)OC(=O)[C@H]1[C@@H]2C(=O)NC[C@H](O)c1ccccc1`, for which the composite z-score was found to be 1.29.

`O=C(C1N=C(c2ccc(OCCCO)cc2)N(c2ccccc2)O1)N1CCOCC1` (stereo not given): the composite z-score was found to be 1.32. On to `O=C1O[C@@H](c2ccccc2)[C@@H](c2ccccc2)N2[C@@H](c3ccc(OCCO)cc3)[C@]3(C(=O)Nc4ccccc43)[C@@H](C(=O)NC[C@H](O)c3ccccc3)[C@H]12`, for which the composite z-score worked out at 0.989. Next, `O=C(O)[C@@]1(CCS(=O)(=O)c2ccccc2)COC(c2ccc(OCCCO)cc2)=N1`: -0.39; `O=C1O[C@H](c2ccccc2)[C@H](c2ccccc2)N2[C@H]1[C@@H](C(=O)O)[C@]1(C(=O)Nc3ccc(C#CCCO)cc31)[C@H]2c1ccc(O)cc1`: 0.0673; `O=C1C2C=CC(C(O)C(c3ccccc3)c3ccccc3)N(n3cnnc3)C2C(=O)N1Cc1ccccc1` (stereo not given): 1.3.

With `CCOC(=O)C[C@H]1[C@H](OC(=O)c2ccc(C(=O)c3ccccc3)cc2)[C@@H](NC(=O)c2ccc(-c3ccccc3)cc2)c2cc(OCCCO)ccc2N1C(=O)c1ccccc1`, the composite z-score is 1.31. For `CN1C(=O)[C@]2(Cc3ccccc3)N=C(c3ccc(OCCCO)cc3)O[C@@H]2c2ccccc21` the value was 1.29. For the compound `CC(CO)N1C(=O)[C@@H]2C3C(=O)OCCC/C=C\[C@H]3OC23C=CCN(c2ccc4ccccc4c2)C(=O)[C@@H]13` (stereo not given in full), the composite z-score was -0.704. The compound `Cc1ccc(S[C@]2(C(=O)NC3CC3)CC(=O)N(C3Cc4ccccc4C3)[C@@H]2c2ccc(CO)cc2)cc1` returned a composite z-score of 0.963.

In turn, `COCCOC(=O)N1C(=O)[C@@]2(c3cc(C#CC4=CCCCC4)ccc31)[C@H](C(=O)Nc1nc3ccccc3s1)[C@H]1C(=O)O[C@H](c3ccccc3)[C@H](c3ccccc3)N1[C@@H]2c1ccc(OCCO)cc1` showed a composite z-score of 1.16. Next, `CC(C)C[C@@H]1NC(=O)[C@H]2C[C@@H](C(=O)NCCCCCCN)[C@@H](c3ccc(O)cc3)N2C1=O`: 0.633. In turn, `C=CCN(Cc1ccccc1)C(=O)C(c1cccs1)N(CCOCCO)C(=O)/C=C\C(=O)O` (stereo not given) yielded a composite z-score of -0.754. `O=C1OCCC/C=C\[C@H]2OC34C=CCN(CCN5CCOCC5)C(=O)[C@H]3N(CCCO)C(=O)[C@@H]4C12` (stereo not given in full): the composite z-score is -0.284. For `[N-]=[N+]=NCc1ccccc1C[C@]1(C(=O)N2CCOCC2)N=C(c2ccc(OCCCO)cc2)O[C@H]1c1ccccc1N=[N+]=[N-]` the value was 1.34; for `C=CCNC(=O)[C@H]1[C@@H]2C(=O)O[C@@H](c3ccccc3)[C@@H](c3ccccc3)N2[C@@H](c2ccccc2OCCO)[C@]12C(=O)Nc1ccc(C#CC3=CCCCC3)cc12`, 1.29. Compound `C=CCN1C(=O)[C@@]2(O[C@@H](CCO)[C@H]([Si](C)(C)c3ccc(OC)cc3)[C@H]2C)c2cc(NC(=O)c3ccc(OC)cc3)ccc21` gave a composite z-score of 1.18. In turn, `C=CCNC(=O)[C@H]1[C@@H]2C(=O)O[C@@H](c3ccccc3)[C@@H](c3ccccc3)N2[C@@H](c2ccc(OCCO)cc2)[C@]12C(=O)N(C(=O)OCCOC)c1ccccc12` had a composite z-score of 1.3. Turning to `O=C1OCCC/C=C\[C@H]2OC34C=CCN(Cn5nnc6ccccc65)C(=O)[C@H]3N(CCCCCCO)C(=O)[C@@H]4C12` (stereo not given in full), the composite z-score worked out at 0.839.

In turn, `COCCCNC(=O)C1N=C(c2ccc(OCCCO)cc2)N(c2ccccc2)O1` (stereo not given) had a composite z-score of 1.3. As for `COc1ccc(CCNC(=O)[C@@H]2c3ccccc3C(=O)N(C3Cc4ccccc4C3)[C@H]2c2ccc(CO)cc2)cc1`, the composite z-score was 0.73. `COC(=O)[C@@]1(Cc2ccc(OC)cc2)[C@H]2c3cc(C(=O)N4CCCC4)n(Cc4ccc(OC)c(OC)c4)c3C[C@H]2CN1C(=O)c1ccccc1` gave a composite z-score of 1.3. For `COc1ccc([Si](C)(C)[C@H]2[C@H](CCO)O[C@@]3(C(=O)N(C)c4c(Br)cc(C)cc43)[C@@H]2C)cc1` the value was 0.953.

In turn, `CCOC(=O)[C@H]1C/C=C/C[C@H](C(=O)OCC)C(=O)O[C@H]2[C@@H](OC)O[C@H](CO)[C@@H](OC(=O)Nc3cccc(F)c3)[C@@H]2OC1=O` came in with a composite z-score of 1.19.
